Screens from PubChem BioAssay.
Shiga inhibitor: inhibitors of Shiga toxin in Vero cells; Vero cells, Shiga toxin protein synthesis inhibition reporter; inhibition, % at 38.7 µM; actives 9.2% (n = 290,000); AID 2315; in the data active = inhibition mostly above about 28%, no sharp cut-off; inactive = mostly below about 43%; note: 0% is about no effect
MARV entry inh: Marburg virus entry inhibition; actives 1.8% (n = 300,000); AID 540276; Potency, µM (doses to about 37.8 µM), inactives show at the top dose activity change, negative = inhibition, usual class: inhibitors; Marburg virus pseudotyped entry inhibition, cell reporter; calls by dose curve; tested in HEK293 cells; note: potency is the fitted concentration of half-maximal effect; % is set by controls: 0 for no effect and ±100 for the full control effect
LASV entry inh: inhibitors of Lassa virus binding or cell entry; Lassa virus pseudotype entry inhibition, cell reporter; Potency, µM (highest dose often 37.9 µM), for the others: at the top dose activity change, negative = inhibition, most hits filed as inhibitors; actives 1.2% (n = 300,000); AID 540256; calls by dose curve; tested in HEK293 cells; note: potency is the fitted concentration of half-maximal effect; % is set by controls: 0 for no effect and ±100 for the full control effect; nearly all actives have a fitted effect of over 50% in size
Pf growth 96h: inhibits malaria parasite growth, 96 h; P. falciparum luciferase reporter growth, 96 h; Potency, µM (highest dose often 28.7 µM), for inactives: at the highest dose activity change, negative = inhibition, actives largely listed as inhibitors; actives 6.9% (n = 320,000); note: potency is the fitted concentration of half-maximal effect; % is set by controls: 0 for no effect and ±100 for the full control effect
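Luminescence readout: decreased luciferase signal marks inhibited growth of reporter-expressing P. falciparum in infected red cells (2% hematocrit, 0.05% parasitemia final), exposed to compound two generations (96 h, 37 C, 5% CO2).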
CHX counter: affects cycloheximide protein synthesis inhibition readout, counter-screen. cell reporter, cycloheximide protein synthesis inhibition counterscreen. max response, %. actives 12% (n = 300,000). AID 2314; in the data active = max response mostly above about 13%, no sharp cut-off; inactive = mostly below about 14%; note: read at 38.3 µM for the half of the compounds with a filed dose; 0% is about no effect
Pf growth 48h: inhibits P. falciparum growth in the first generation, 48 h | P. falciparum luciferase growth in erythrocytes, 48 h | Potency, µM (highest dose often 28.7 µM), inactives show at the top dose activity change, negative = inhibition, actives largely listed as inhibitors | actives 5.9% (n = 310,000) | AID 504832; note: potency is the fitted concentration of half-maximal effect; % is set by controls: 0 for no effect and ±100 for the full control effect
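Firefly luciferase activity from engineered P. falciparum reports growth; inhibitors lower the luminescent signal. Cultures contained 2% hematocrit erythrocytes at 0.1% final parasitemia.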
* = called active by the depositor; ? = inconclusive; · = no result given; [ ] = another dose, or the depositor's remark. Only some compounds are listed: those with a hit (about 19% of all), similar ones and a draw of the others. Unless noted, calls come from the whole dose curve; as a rule, active = well fitted inhibition curve with a large enough effect; inconclusive = small, poorly fitted or top-dose-only effect, or another doubt; inactive = no such curve, though single readings can be large or run the other way.

SMILES | Shiga inhibitor | MARV entry inh | LASV entry inh | Pf growth 96h | CHX counter | Pf growth 48h
COC1=C(Nc2ccc(C)cc2)C(=O)c2ccccc2C1=O | 102.3* | ? | ? | 1.17µM* | 53.1* | 2.33µM*
O=C(O)CC(NC(=O)C12CC3CC(CC(C3)C1)C2)c1ccc2c(c1)OCO2 (configuration not stated) | -5.4 | 0.5%[46.1 µM] | ? | -30.9% | -2.7 | 6.6%
CCOC(CCNC(=O)CCC(=O)Nc1ccc2nc(N3CCN(C)CC3)cc(C)c2c1)OCC | -7.8 | -1.0%[46.1 µM] | -5.1%[46.1 µM] | ? | 11.4 | -14.2%
C=CCNC(=O)c1onc(CSc2ccc(Cl)cc2)c1C(=O)NCC=C | 1.4 | · | · | -20.7% | 1.5 | ?
Cc1cc(NC2CCCCC2)n2c(n1)nc1ccccc12 | 17.7 | · | · | -18.8% | 0.6 | -19.0%
CCSc1nc2ccccc2[nH]1 | 8.2 | 0.8% | 0.0% | 9.7% | 3.8 | 17.0%
COc1ccc(C2=NOC(C(=O)NCC(C)C)C2)cc1 (configuration not stated) | 60.9* | -0.9% | ? | · | 44.7* | 72.6%
c1ccc(CN2CCN(CCOCCOc3cccc4ccccc34)CC2)cc1 | -7.2 | ? | 1.4% | ? | -7.6 | ?
COc1ccc(N=C2SC(CC(=O)Nc3ccccc3)C(=O)N2Cc2ccco2)cc1 (configuration not stated) | 39.4* | -20.6% | ? | ? | 9.3 | ?
O=c1[nH]c(CN2CCCC2)nc2sc3c(c12)CCC3 | 22.5 | -27.5%[46.1 µM] | 0.7% | -33.3%[5.75 µM] | -2.4 | -11.2%
CCc1cccc(NC(=O)CCc2c(C)nn(-c3ccc(N4CCCCC4)nn3)c2C)c1 | 95.0* | · | · | ? | 40.2* | 25.7%
O=C(c1ccco1)N1CCN(c2c([N+](=O)[O-])nn(-c3cccc(Cl)c3)[n+]2[O-])CC1 | 21.8 | · | · | ? | 14.5* | 19.6%
COc1ccc(NC(C)C(=O)N/N=C/c2ccc([N+](=O)[O-])s2)cc1 (configuration not stated) | -18.8 | -9.5%[46.1 µM] | -10.6% | 26.7% | -1.5 | ?
COc1ccc([N+](=O)[O-])c(OC)c1C(=O)NC(=O)Nc1c(F)c(F)c(F)c(F)c1F | -3.5 | · | · | 4.65µM* | -3.4 | ·
Cc1ccc(O)cc1Nc1ccnc2cc(-c3ccccn3)ccc12 | · | · | 25µM* | · | · | ·
Cc1cccc(C(=O)N/N=C/c2ccc[nH]2)c1 | 80.1* | 2.9% | 9.7% | 80.7% | 23.9* | 0.5%
CCN(C(=O)COC(=O)CNC(=O)c1ccccc1C)C1=CCCCC1 | · | · | · | -21.7% | · | -21.7%
COc1ccc(OCC(=O)Nc2nc3c(s2)CCCC3)cc1 | 67.9* | · | · | 3.3% | 35.9* | 18.5%
COc1ccc2nc(NC(=O)CS(=O)(=O)c3ccc(C)cc3)sc2c1 | 5.5 | 3.9%[46.1 µM] | ? | 0.4% | 4.0 | ?
COc1cccc(-n2nnc3c(=O)n(CC(=O)OCc4ccccc4)cnc32)c1 | 11.5 | 16.9% | 17.8% | 0.165µM* | -2.3 | 13.4%
O=C(CCn1nc(-c2ccccc2)ccc1=O)N1CCCC1 | 6.2 | 14.5% | ? | -23.7% | 6.0 | 51.6%
COc1ccc(C(=O)COc2ccc3c(C)cc(=O)oc3c2)cc1 | · | · | · | ? | -3.4 | 8.7%
CCOc1cccc(C(=O)Nc2ccc(N3CCCC3)cc2)c1 | 47.5 | ? | -3.7%[46.1 µM] | 0.0% | 16.6* | 0.0%
O=C(O)CC1c2ccccc2CCN1S(=O)(=O)c1ccc(F)cc1 (configuration not stated) | -13.1 | 5.2% | -9.7% | ? | 6.3 | -14.7%
Cc1cc(C)c2sc(NNC(=O)c3ccc(S(=O)(=O)N4CCc5ccccc5C4)cc3)nc2c1 | -4.4 | ? | 11.6µM* | 11.7µM* | -1.0 | ?
SMILES | Shiga inhibitor | MARV entry inh | LASV entry inh | Pf growth 96h | CHX counter | Pf growth 48h
Cc1cc(C(=O)Nc2nnc(C(F)(F)F)s2)cs1 | 8.7 | -22.2%[46.1 µM] | ? | 59.4% | 18.2* | 35.7%
CCOC(=O)CN1CC23C=CC(O2)C(C(=O)Nc2ccc(C(C)=O)cc2)C3C1=O (configuration not stated) | 7.4 | -9.8% | · | 11.7µM* | 0.8 | -1.5%
Cc1cc(C)n(C(=O)c2nn(C)c(C)c2[N+](=O)[O-])n1 | -6.8 | -16.8% | 22.1% | 16.9% | -1.2 | 28.1%
O=[N+]([O-])c1ccc(NNC(=S)Nc2ccc(F)cc2)cc1 | 85.6* | ? | ? | ? | 27.5* | ?
O=C(CSCc1ccccc1)Nc1ccc2c(c1)OCO2 | 114.6* | 19.1% | ? | · | 38.8* | 262.6%
CC1CCCCN1C(=O)CSc1ccc(-c2ccc(F)cc2)nn1 (configuration not stated) | 41.3 | -18.9% | 15.3% | ? | 18.9* | 3.5%
CCOC(=O)C1C(=O)C=C(c2ccc(C)cc2)CC1c1ccc([N+](=O)[O-])cc1 (configuration not stated) | -5.5 | ? | -26.0% | 9.28µM* | 0.5 | ?
CCOC(=O)COc1c(C(=O)OC)sc2ncccc12 | -9.9 | -7.2% | -0.5% | 59.5% | -4.2 | 33.4%
COc1cccc(OCC(O)CN2CCC(CN3C(=O)c4cccc5cccc(c45)C3=O)CC2)c1 (configuration not stated) | 13.0 | ? | ? | ? | -4.6 | ?
CCn1c(SCc2nc3ccccc3[nH]2)nnc1-c1ccccc1OC | -4.7 | -10.0% | -0.6% | 3.7µM* | 9.7 | ?
COc1ccc2[nH]c(=O)c(CN(C(=O)C3CCCO3)c3cccc(C)c3)cc2c1 (configuration not stated) | 40.7 | · | · | 8.28µM* | 13.9 | 10.9%
O=C(CN(Cc1ccco1)S(=O)(=O)c1ccccc1)N/N=C/c1ccccc1C(=O)O | 31.7 | 15.7%[46.1 µM] | 18.3% | ? | 5.5 | -2.6%
N/C(Cc1nc2ccccc2s1)=N\O | 108.2* | ? | ? | ? | 30.6* | ?
Cc1ccc2oc(-c3cccc(NC(=O)Cc4ccc(Cl)cc4)c3)nc2c1 | · | · | 21.5%[46.1 µM] | · | · | ·
Cc1cc(C)cc(NC(=O)C2(c3ccccc3)CC2(Cl)Cl)c1 (configuration not stated) | -4.5 | ? | -28.2% | 2.33µM* | -5.0 | 4.65µM*
O=C(Nc1nccs1)c1cc2c(s1)CCCCC2 | 15.2 | ? | ? | -48.2% | 3.9 | ·
COc1ccc(CCNc2oc(COc3ccc(F)cc3)nc2C#N)cc1 | -3.7 | -25.9% | ? | -19.6% | 4.9 | ?
Cc1cccc(NC(=O)c2cnn(-c3ccccc3)c2C)c1C | 41.2* | ? | -12.0% | 16.3% | 27.3* | 28.7%
CCN(c1ccccc1)c1nc(Cl)nc2c1cnn2C | · | 3.9%[46.1 µM] | -22.6%[46.1 µM] | · | · | ·
CCOc1ccc(NC(=O)C(CC)NC(=O)c2ccccc2CO)cc1 (configuration not stated) | -28.3 | 25.3% | 10.7% | · | -11.7 | ·
COC(=O)[C@H]1[C@H](C(=O)OC)[C@@H](C(=O)OC)N(c2ccc(OC)cc2)[C@@H]1C(=O)OC | -2.7 | ? | -0.4% | -19.4% | -4.4 | -6.7%
COc1ccc(CN2CCNC(=O)C2CC(=O)NCCCn2cccn2)cc1C (configuration not stated) | -4.3 | 5.3% | 9.2% | -8.6% | -0.8 | 3.1%
